# Assay results: PubChem BioAssay (NCATS)
# “And” between values parts separate entries of the source, which are not always exact repeats. Identical values can stand only once. A number with no mark means an inactive call. Results filed as inconclusive are left out. A call without a number means that no potency is given here. The source made the active and inactive calls. Unless noted, calls follow the shape of the dose curve; as a rule, active = well fitted curve in the direction sought with a large enough effect; inconclusive = small, poorly fitted or top-dose-only effect, or another doubt; inactive = no such curve, though single readings can be large; an effect the other way counts as inactive or inconclusive.
# Tests used:
# [1] = Cellular Toxicity (caspase-3) Hek293 (AID 664);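 also: cells exposed to compound for 16 h at 37 °C before readout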
# Method in brief: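 Cells plated, 5 hr at 37 °C; compounds added; 16 hr at 37 °C; Caspase-Glo 3/7 reagent, 20 min RT; luminescence read. Activation expressed relative to DMSO and 100 uM tamoxifen, AC50 by Hill model.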
# [2] = Cellular Toxicity (caspase-3) N2a (AID 665);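 also: compound exposure lasted 16 h at 37 °C before readout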
# Method in brief: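 N2a cells, 1500/well, 5 h settle at 37 °C; cpd 16 h, 37 °C; Caspase-Glo 3/7, 1 h RT; luminescence. Norm: DMSO = 0, 10 uM staurosporine = 100%. AC50, Hill fit.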
# [3] = Cellular Toxicity (caspase-3) NIH 3T3 (AID 666)
# Method in brief: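 Luminescence from aminoluciferin released by caspase-3/7 cleavage of a peptide substrate served as read-out. Mouse fibroblast NIH 3T3 cells were exposed to compounds over a concentration range for 16 hours, and AC50 values came from standard Hill modelling.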
# [4] = Cellular Toxicity (caspase-3) Renal Proximal Tubule (AID 667);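 also: cells exposed to compound for 16 hours at 37 °C before detection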
# Method in brief: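 Caspase-Glo 3/7 read-out, rat primary kidney proximal tubule cells. Compound exposure 16 h, 37 °C; detection after 1 h at RT. Activity scaled to DMSO and 10 uM staurosporine.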
# [5] = target: Cytochrome P450 3A4 (Homo sapiens) (UniProt P08684); experiment: qHTS Assay for Inhibitors and Substrates of Cytochrome P450 3A4 (AID 884); also: series mostly up to about 57 µM; nearly all actives have a fitted effect of over 50% in size
# Sequence of Cytochrome P450 3A4 (Homo sapiens) (P08684 whole entry, looked up): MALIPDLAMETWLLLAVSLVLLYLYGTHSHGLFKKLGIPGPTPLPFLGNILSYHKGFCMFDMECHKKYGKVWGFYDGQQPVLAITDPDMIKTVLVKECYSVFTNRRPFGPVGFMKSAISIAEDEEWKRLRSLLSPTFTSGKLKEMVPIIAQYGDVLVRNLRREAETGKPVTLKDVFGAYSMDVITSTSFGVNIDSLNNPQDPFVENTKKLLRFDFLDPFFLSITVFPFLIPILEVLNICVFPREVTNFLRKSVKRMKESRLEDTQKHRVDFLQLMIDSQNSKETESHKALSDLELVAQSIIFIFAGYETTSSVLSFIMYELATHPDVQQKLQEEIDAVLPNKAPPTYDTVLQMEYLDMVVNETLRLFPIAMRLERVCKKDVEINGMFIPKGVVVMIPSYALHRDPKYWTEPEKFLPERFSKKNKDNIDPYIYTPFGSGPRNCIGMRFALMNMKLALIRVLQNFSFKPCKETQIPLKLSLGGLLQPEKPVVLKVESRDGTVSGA
# Method in brief: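 20 nM human CYP3A4 with 25 uM Luciferin-PPXE (at KM) in 200 mM KPO4, preincubated 10 min with compound; NADPH regeneration started a 60 min RT reaction. Luciferin detected by luminescence, normalized to 57 uM ketoconazole as full inhibition.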
# [6] = target: Cytochrome P450 3A4 (Homo sapiens) (UniProt P08684); experiment: qHTS Assay for Activators of Cytochrome P450 3A4 (AID 885); also: nearly all actives have a fitted effect of over 65% in size; also: potency is read from the fitted curve at half-maximal effect
# Method in brief: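 Quantitative HTS format: compounds preincubated with 20nM human CYP3A4 and Luciferin-PPXE substrate at KM, reaction started by NADPH regeneration, stopped after 60 min, luciferase luminescence read 20 min later.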
# [7] = Cell Viability - LYMP2-001 (AID 921);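 also: cells exposed to compound for 24 h at 37 °C; nearly all actives have a fitted effect of over 70% in size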; also: potency is read from the fitted curve at half-maximal effect
# Method in brief: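 A lymphoblastoid cell line of human origin was treated with library compounds across a concentration series for 24 hours, and viable cell number was estimated from ATP-driven luciferase light output. Hill modeling gave AC50.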
# [8] = MultiTox-Fluor Cytotoxicity Assay - LYMP1-001 - Dead Cells (AID 946); also: potency is read from the fitted curve at half-maximal effect
# Method in brief: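 In this qHTS, 15 uM tetraoctylammonium bromide defined 100% and DMSO defined basal activity. Lymphoblastoid cells (LYMP1-001, 2500 per well) received compound for 16 hr at 37 C before a fluorogenic dead-cell substrate readout at 485/520 nm.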
# [9] = target: Guanine nucleotide-binding protein G(i) subunit alpha-1 (Homo sapiens) (UniProt P63096); experiment: qHTS Assay for Inhibitors of RGS12 GoLoco Motif Activity (Green Fluorophore) (AID 879);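 also: negative values mean loss of peptide binding seen as reduced polarization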
# Sequence of Guanine nucleotide-binding protein G(i) subunit alpha-1 (Homo sapiens) (P63096 whole entry, looked up): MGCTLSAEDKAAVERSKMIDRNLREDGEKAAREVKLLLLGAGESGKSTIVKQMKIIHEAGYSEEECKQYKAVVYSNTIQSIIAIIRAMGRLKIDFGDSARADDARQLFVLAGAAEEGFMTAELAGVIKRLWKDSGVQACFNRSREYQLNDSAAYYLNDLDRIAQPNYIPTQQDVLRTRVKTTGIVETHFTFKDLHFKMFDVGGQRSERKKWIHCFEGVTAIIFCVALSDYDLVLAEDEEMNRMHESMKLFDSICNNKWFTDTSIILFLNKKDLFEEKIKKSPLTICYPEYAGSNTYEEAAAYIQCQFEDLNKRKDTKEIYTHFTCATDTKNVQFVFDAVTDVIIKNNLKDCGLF
# Method in brief: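 Fluorescence polarization assay: 50 nM Gαi1 with 10 nM FITC-labeled RGS12 GoLoco peptide in 10 mM Tris pH 7.5, 150 mM NaCl, 0.1 mM GDP, 0.05% NP40, 10 min at room temperature with compound.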
# [10] = target: Cytochrome P450 2C9 (Homo sapiens) (UniProt P11712); experiment: qHTS Assay for Inhibitors and Substrates of Cytochrome P450 2C9 (AID 883); also: nearly all actives have a fitted effect of over 60% in size; also: potency is read from the fitted curve at half-maximal effect
# Sequence of Cytochrome P450 2C9 (Homo sapiens) (P11712 whole entry, looked up): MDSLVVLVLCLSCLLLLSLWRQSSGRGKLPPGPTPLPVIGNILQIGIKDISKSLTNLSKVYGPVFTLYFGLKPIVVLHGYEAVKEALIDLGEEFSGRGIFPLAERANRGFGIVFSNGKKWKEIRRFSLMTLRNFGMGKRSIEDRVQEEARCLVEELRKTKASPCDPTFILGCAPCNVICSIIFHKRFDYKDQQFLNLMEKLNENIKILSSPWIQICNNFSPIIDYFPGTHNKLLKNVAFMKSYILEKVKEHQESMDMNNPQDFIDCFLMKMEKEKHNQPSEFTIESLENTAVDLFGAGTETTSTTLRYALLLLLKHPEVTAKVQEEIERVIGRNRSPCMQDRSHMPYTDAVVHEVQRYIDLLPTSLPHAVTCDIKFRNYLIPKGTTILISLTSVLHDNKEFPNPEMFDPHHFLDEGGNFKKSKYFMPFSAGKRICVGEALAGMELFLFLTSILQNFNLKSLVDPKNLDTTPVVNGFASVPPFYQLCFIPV
# Method in brief: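 Human CYP2C9 (10nM) with Luciferin-H at 100uM (its KM) in 25mM KPO4; compound preincubated 10 min at 37C, then NADPH regeneration for 60 min at 37C. Luciferin read by luminescence after detection reagent; normalized to 57uM sulphaphenazole as full inhibition.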
# [11] = Confirmation and Secondary Assay for Modulators of Hemoglobin Beta Chain Splicing at IVS2 654 locus (AID 910);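 also: HeLa cells stably carrying EGFP split by mutant beta-globin IVS2-654 intron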
# Method in brief: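 HeLa cells stably expressing EGFP interrupted by β-globin IVS2-654 intron, seeded overnight in Opti-MEM/2% FCS, then treated 2 days at 37 °C. Restored splicing read as total peak GFP intensity per well by laser scanning cytometry (488 nm excitation, 500–520 nm emission); 500 nM antisense PNA as control.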
# [12] = qHTS Assay for Identification of Small Molecule Agonists for Hypoxia Response Element Signaling Pathway (AID 914; active = well fitted activation curve with a large enough effect in the signal ratio, with a control signal flat, not every such curve was filed as active; the % refers to the signal ratio); conditions: ME-180 HRE-bla reporter, beta-lactamase ratio, CoCl2, 17 h; stronger effect = higher value
# Method in brief: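 HRE-bla ME-180 assay for agonist-like enhancement of an EC50 CoCl2 stimulus: 17 h at 37 degrees Celsius, CCF4 for 2.5 h, ratiometric 460/530 nm signal converted to %Activity and fitted to AC50.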
# [13] = qHTS Assay for Identification of Small Molecule Agonists for Thrombopoietin (TPO) Signaling Pathway (AID 917)
# Method in brief: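 IL-3-dependent murine pro-B Ba/F3 cells, stably transfected with human TPO receptor and GpIIb-promoter luciferase, are incubated 24 hrs at 37 C with test compound and 26 pM TPO; luciferase signal is read after 10 min at room temperature.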
# [14] = Confirmation and Secondary Assay for Modulators of Hemoglobin Beta Chain Splicing at IVS2 705 locus (AID 930);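 also: HeLa cells stably expressing the EGFP-705 splicing reporter; GFP fluorescence per well restored by corrected splicing of the IVS2-705 intron in EGFP; series mostly up to about 46 µM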
# Method in brief: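 HeLa IVS2-705 EGFP reporter cells, 500/well, compound 2 d at 37C; correct splicing yields fluorescent EGFP. Control: 500 nM antisense PNA. Read-out: total peak GFP intensity.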
# [15] = target: Pyruvate kinase (Leishmania mexicana) (UniProt Q27686); experiment: qHTS Validation Assay for Inhibitors of Leishmania Mexicana Pyruvate Kinase (AID 945)
# Sequence of Pyruvate kinase (Leishmania mexicana) (Q27686 2-499 E452W): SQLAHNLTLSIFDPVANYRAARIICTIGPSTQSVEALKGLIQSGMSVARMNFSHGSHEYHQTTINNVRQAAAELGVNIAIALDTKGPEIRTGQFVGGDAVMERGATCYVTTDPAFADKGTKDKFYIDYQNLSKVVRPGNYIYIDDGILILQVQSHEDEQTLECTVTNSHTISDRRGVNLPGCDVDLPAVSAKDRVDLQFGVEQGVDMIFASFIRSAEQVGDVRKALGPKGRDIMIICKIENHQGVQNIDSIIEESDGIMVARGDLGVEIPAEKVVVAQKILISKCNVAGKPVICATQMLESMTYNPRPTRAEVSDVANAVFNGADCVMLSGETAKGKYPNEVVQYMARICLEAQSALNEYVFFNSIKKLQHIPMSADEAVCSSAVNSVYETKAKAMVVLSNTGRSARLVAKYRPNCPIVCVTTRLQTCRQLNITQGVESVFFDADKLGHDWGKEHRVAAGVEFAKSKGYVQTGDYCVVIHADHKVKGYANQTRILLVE
# Method in brief: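 Eight-point qHTS titrations; enzyme 0.2 nM LmPYK (E451W mutant); substrates 0.5 mM PEP, 0.1 mM ADP; 7 mM MgCl2; 1 h room temperature; PKLight luminescence normalized to neutral control.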
# [16] = qHTS Assay for Identification of Small Molecule Antagonists for NFkB Signaling Pathway (AID 895; active = well fitted inhibition curve with a large enough effect in the signal ratio, with a control signal flat, not every such curve was filed as active; the % refers to the signal ratio)
# Method in brief: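 ME-180 NFkB-bla cells (beta-lactamase under NFkB response element), plated overnight, treated with compound then 10 pM TNF alpha (about EC50) for 5 hrs at 37 C. LiveBLAzer FRET read at 460/530 nm emission, 405 nm excitation.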
# [17] = target: Cytochrome P450 2C19 (Homo sapiens) (UniProt P33261); experiment: qHTS Assay for Inhibitors and Substrates of Cytochrome P450 2C19 (AID 899); also: nearly all actives have a fitted effect of over 60% in size; also: potency is read from the fitted curve at half-maximal effect
# Sequence of Cytochrome P450 2C19 (Homo sapiens) (P33261 whole entry, looked up): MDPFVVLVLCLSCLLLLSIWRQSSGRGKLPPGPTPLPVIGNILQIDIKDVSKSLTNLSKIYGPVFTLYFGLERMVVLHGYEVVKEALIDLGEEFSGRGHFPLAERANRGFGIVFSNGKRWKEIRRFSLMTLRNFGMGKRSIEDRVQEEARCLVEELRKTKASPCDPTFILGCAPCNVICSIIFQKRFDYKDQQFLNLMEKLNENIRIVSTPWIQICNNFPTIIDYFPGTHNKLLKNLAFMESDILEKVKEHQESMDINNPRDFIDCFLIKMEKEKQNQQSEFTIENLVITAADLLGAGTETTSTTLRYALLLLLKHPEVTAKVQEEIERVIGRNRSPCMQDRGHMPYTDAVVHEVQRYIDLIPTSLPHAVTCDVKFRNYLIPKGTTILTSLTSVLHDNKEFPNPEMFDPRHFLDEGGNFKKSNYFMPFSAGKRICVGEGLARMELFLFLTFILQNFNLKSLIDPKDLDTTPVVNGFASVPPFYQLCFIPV
# Method in brief: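 5 nM human CYP2C19 with 10uM Luciferin-H EGE (at KM) in 50mM KPO4, compound preincubated 10 min at 37C, then NADPH regeneration for 60 min at 37C. Luciferin read by luminescence after detection reagent; normalized to 57uM ketoconazole as full inhibition.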
# [18] = target: Cytochrome P450 2D6 (Homo sapiens) (UniProt P10635); experiment: qHTS Assay for Inhibitors and Substrates of Cytochrome P450 2D6 (AID 891); also: potency is read from the fitted curve at half-maximal effect; nearly all actives have a fitted effect of over 60% in size
# Sequence of Cytochrome P450 2D6 (Homo sapiens) (P10635 whole entry, looked up): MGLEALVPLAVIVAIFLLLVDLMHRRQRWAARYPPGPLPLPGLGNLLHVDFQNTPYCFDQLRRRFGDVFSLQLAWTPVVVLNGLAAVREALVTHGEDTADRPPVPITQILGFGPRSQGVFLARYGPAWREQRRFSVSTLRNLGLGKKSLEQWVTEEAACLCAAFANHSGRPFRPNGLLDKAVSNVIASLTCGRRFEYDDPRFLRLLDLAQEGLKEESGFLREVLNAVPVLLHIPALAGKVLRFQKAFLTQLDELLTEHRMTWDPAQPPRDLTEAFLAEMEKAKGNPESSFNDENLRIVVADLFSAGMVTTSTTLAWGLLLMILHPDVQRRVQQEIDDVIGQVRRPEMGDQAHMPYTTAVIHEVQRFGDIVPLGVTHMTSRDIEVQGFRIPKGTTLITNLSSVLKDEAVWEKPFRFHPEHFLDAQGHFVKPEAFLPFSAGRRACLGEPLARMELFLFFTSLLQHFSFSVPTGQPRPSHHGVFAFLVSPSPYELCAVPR
# Method in brief: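 Human CYP2D6 (5 nM) with 30 uM Luciferin-ME EGE (at Km) in 100 mM KPO4, compound preincubated 10 min, then NADPH regeneration system for 60 min at room temperature. Luciferin read by luminescence; normalized to 1.43 uM quinidine.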
# [19] = target: Muscarinic acetylcholine receptor M1 (Rattus norvegicus) (UniProt P08482); experiment: qHTS Assay for Antagonists of Acetylcholine Muscarinic M1 Receptor: Kinetic Measurement of Intracellular Calcium Response (AID 943); also: potency is read from the fitted curve at half-maximal effect; nearly all actives have a fitted effect of over 75% in size
# Sequence of Muscarinic acetylcholine receptor M1 (Rattus norvegicus) (P08482 whole entry, looked up): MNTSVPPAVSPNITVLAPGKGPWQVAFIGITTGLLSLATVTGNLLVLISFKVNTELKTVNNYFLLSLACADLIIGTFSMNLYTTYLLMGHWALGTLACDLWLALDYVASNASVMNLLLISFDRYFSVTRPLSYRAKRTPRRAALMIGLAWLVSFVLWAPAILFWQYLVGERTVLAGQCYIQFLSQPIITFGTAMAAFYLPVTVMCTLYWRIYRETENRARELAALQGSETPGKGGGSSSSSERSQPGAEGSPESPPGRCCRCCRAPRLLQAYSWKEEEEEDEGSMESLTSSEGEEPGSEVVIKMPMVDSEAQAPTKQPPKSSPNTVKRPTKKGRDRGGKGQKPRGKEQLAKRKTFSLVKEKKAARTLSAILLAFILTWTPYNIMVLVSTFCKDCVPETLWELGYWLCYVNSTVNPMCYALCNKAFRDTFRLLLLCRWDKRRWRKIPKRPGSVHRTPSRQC
# Method in brief: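 Rat M1-CHO cells, 2000/well, overnight → Fluo-4 no-wash dye with probenecid, 1 h 37C → compound 10 min, room temp → basal read 6 s → carbachol EC80 (100 nM) → 4 min kinetic read; peak/basal.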
# [20] = target: Muscarinic acetylcholine receptor M1 (Rattus norvegicus) (UniProt P08482); experiment: qHTS Assay for Antagonists of Acetylcholine Muscarinic M1 Receptor: Measurement of IP-One Response (AID 944); also: potency is read from the fitted curve at half-maximal effect; nearly all actives have a fitted effect of over 75% in size
# Method in brief: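 M1-CHO (rat), 2000 cells/well, overnight recovery; cpd 10 min; carbachol EC80 (200 nM), 30 min, HEPES buffer + 50 mM LiCl pH 7.4; IP-One HTRF, Ex 337, Em 620/665 nm.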
compound,measurement,setting,value
Oc1c(Br)cc(Br)cc1Br,outcome,[1],inactive
same,outcome,[2],inactive
same,outcome,[3],inactive
same,outcome,[4],inactive
same,Potency,[5],inactive
same,Potency,[6],15.8 µM (active)
same,Potency,[7],inactive
same,Potency,[8],inactive
c1ccc2nc(N3CCNCC3)ccc2c1,outcome,[9],inactive
same,Potency,[10],inactive
same,Potency,[6],inactive
same,outcome,[11],inactive
same,activation,[12],-4.77%
same,outcome,[13],inactive
same,outcome,[14],inactive
same,outcome,[15],inactive
COC(=O)C1=CCCN(C)C1,outcome,[9],inactive
same,Potency,[5],inactive
same,outcome,[16],inactive
same,outcome,[11],inactive
same,outcome,[13],inactive
same,outcome,[14],inactive
same,outcome,[15],inactive
C[C@@H]1C[C@@H]([C@H](O)CC2CC(=O)NC(=O)C2)C(=O)[C@@H](C)C1,outcome,[1],inactive
same,outcome,[2],inactive
same,outcome,[4],inactive
same,Potency,[7],1.26 µM (active) and 1.58 µM (active)
same,Potency,[8],inactive
NC(=O)CN1CCCC1=O,outcome,[9],inactive
same,Potency,[5],inactive
same,outcome,[11],inactive
same,outcome,[13],inactive
same,outcome,[14],inactive
same,outcome,[15],inactive
Oc1ccc(Cl)cc1Sc1cc(Cl)ccc1O,Potency,[10],0.398 µM (active)
same,Potency,[17],0.0794 µM (active)
CN1CCc2cc(Cl)c(O)cc2[C@H]2c3ccccc3CC[C@@H]21,Potency,[5],inactive
CCNc1nc(Cl)nc(NCC)n1,Potency,[5],inactive
same,outcome,[11],inactive
same,outcome,[14],inactive
CC(C)[N+](C)(CCC(C(N)=O)(c1ccccc1)c1ccccc1)C(C)C,Potency,[5],inactive
same,Potency,[18],3.98 µM (active)
same,outcome,[11],inactive
same,outcome,[14],inactive
NC(N)=NCCC[C@H](N)C(=O)O,Potency,[17],inactive
O=C1NCN(c2ccccc2)C12CCN(CCCOc1ccc(F)cc1)CC2,Potency,[18],0.158 µM (active)
Cc1ccc(N=CN(C)C=Nc2ccc(C)cc2C)c(C)c1,outcome,[11],inactive
same,outcome,[14],inactive
Clc1ccc(CSC(Cn2ccnc2)c2ccc(Cl)cc2Cl)cc1 (configuration not stated),Potency,[6],inactive
same,outcome,[11],inactive
same,outcome,[14],inactive
N#Cc1nn(-c2c(Cl)cc(C(F)(F)F)cc2Cl)c(N)c1S(=O)C(F)(F)F (configuration not stated),Potency,[6],inactive
same,outcome,[11],inactive
same,outcome,[14],inactive
Oc1ccc(Cl)cc1Cc1cc(Cl)ccc1O,Potency,[6],inactive
Cc1cc(C(C)(C)C)cc(C)c1CC1=NCCN1,Potency,[19],5.62 µM (active)
same,Potency,[20],10 µM (active)
O=C(CCCN1CCC(n2c(=O)[nH]c3ccccc32)CC1)c1ccc(F)cc1,Potency,[18],6.31 µM (active)
CN(C)C(=O)Oc1cc(OC(=O)N(C)C)cc(C(O)CNC(C)(C)C)c1 (configuration not stated),Potency,[5],inactive
same,outcome,[11],inactive
same,outcome,[14],inactive
CN(C)CC/C=C1\c2ccccc2Sc2ccc(Cl)cc21,Potency,[18],2.51 µM (active)
CC(=O)c1ccc2c(c1)N(CCCN(C)C)c1ccccc1S2,Potency,[18],2.51 µM (active)
CCCCN(CCCC)CCC(O)c1cc2c(Cl)cc(Cl)cc2c2cc(C(F)(F)F)ccc12 (configuration not stated),Potency,[6],inactive
same,Potency,[18],3.98 µM (active)
COC(=O)C1=C(C)NC(C)=C(C(=O)OC)C1c1ccccc1[N+](=O)[O-],Potency,[8],50.1 µM (active)
CCCCCCCCCCCCCCCC[n+]1ccccc1,Potency,[5],inactive
same,outcome,[11],inactive
same,outcome,[14],inactive
CCCC(C)C1(CC)C(=O)N=C(S)NC1=O (configuration not stated),outcome,[11],inactive
same,outcome,[14],inactive
O=C(NC(=O)c1c(F)cccc1F)Nc1cc(Cl)c(OC(F)(F)C(F)C(F)(F)F)cc1Cl (configuration not stated),Potency,[5],inactive
same,outcome,[11],inactive
same,outcome,[14],inactive
c1ccc(-c2ccc(C(c3ccccc3)n3ccnc3)cc2)cc1 (configuration not stated),Potency,[6],inactive
Clc1ccc(CO/N=C(\Cn2ccnc2)c2ccc(Cl)cc2Cl)c(Cl)c1,Potency,[6],inactive
same,outcome,[11],inactive
same,outcome,[14],inactive
Clc1ccc(C(OCCN2CCCCC2)c2ccccc2)cc1 (configuration not stated),Potency,[6],inactive
same,outcome,[11],inactive
same,outcome,[14],inactive
